LDHA block: LDHA (human) enzyme inhibition; P00338; purified LDHA, NADH/diaphorase-resazurin fluorescence; hits give low values; activity change, % (values are at about 110 or 230 µM); 480,000 tested, 0.15% active; in the data active = activity change below about -30%; inconclusive = mostly about -25% to -30%;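 also: plate controls were DMSO wells for no effect and wells without enzyme for full effect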
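Enzyme activity of human lactate dehydrogenase 5 (2 nM; 0.06 mM NADH, 0.2 mM pyruvate, 5 min, RT) is measured via a resazurin/diaphorase fluorescence readout of residual NADH.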
Abeta rescue: A-beta toxicity reversal in yeast; 410,000 tested, 0.063% active; Potency, µM (top dose mostly 46.1 µM), hits mostly activators; AID 1347071; yeast expressing A-beta42, growth rescue, OD600, 48 h; response scale: 0% DMSO, 100% iron-clioquinol control; also: potency is read from the fitted curve at half-maximal effect; nearly all actives have a fitted effect of over 55% in size
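Yeast A-beta toxicity model in growth medium with pinned compounds, 48 h at 30 C; growth read as absorbance at 600 nm. Normalized to FeCl3/clioquinol equimolar mix (positive) and DMSO (negative).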
aSyn rescue: inhibitors of alpha-synuclein toxicity in yeast | Potency, µM (titrated, usually from 46.1 µM), for inactives: at the highest dose growth rescue (activation), most hits filed as activators | Yeast expressing alpha-synuclein, growth rescue, BacTiter-Glo, 24 h | AID 652106 | 370,000 tested, 0.14% active; also: potency is read from the fitted curve at half-maximal effect; % of control where 0% means no effect; nearly all actives have a fitted effect of over 65% in size
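Screening used galactose-induced yeast with toxic alpha-synuclein levels, exposed to compound for 24 hr at 30 deg C. Cell growth, read with BacTiter-Glo luminescence, gave the measured signal.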
TDP43 rescue: inhibitors of TDP-43 toxicity in yeast. TDP-43 expressing yeast growth rescue, BacTiter-Glo, 24 h. Potency, µM (top dose mostly 46.1 µM), inactives show at the highest dose growth rescue (activation), actives largely listed as activators. 410,000 tested, 1.8% active. AID 652104; also: potency is read from the fitted curve at half-maximal effect; % of control where 0% means no effect; nearly all actives have a fitted effect of over 50% in size
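Yeast cells expressing TDP-43 under galactose induction are exposed to compounds for 24 hr at 30 deg C. BacTiter-Glo luminescence measures growth, so protective compounds score as activators.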
FUS yeast rescue: rescues growth of FUS-expressing yeast; S. cerevisiae FUS-expressing, growth rescue, OD600, 24 h; Potency, µM (top dose mostly 76.6 µM), actives largely listed as activators; 390,000 tested, 0.24% active; AID 1347120;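 also: potency is read from the fitted curve at half-maximal effect; plate controls were DMSO vehicle for no effect and reference control for full effect; nearly all actives have a fitted effect of over 55% in size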
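Restored growth of FUS-toxic S. cerevisiae, read as 600 nm absorbance after 24 h at 30C in galactose medium (starting OD 0.005). Controls CP55940 and DMSO.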
PTHR1 agonist: PTHR1 (human) receptor agonism; Q03431; HEK293 GP2 PTHR1 cells, GloSensor cAMP luminescence, 1 h; Potency, µM (highest dose often 115 µM), for the others: top-dose activation, most hits filed as activators; 410,000 tested, 0.075% active; also: potency is read from the fitted curve at half-maximal effect; nearly all actives have a fitted effect of over 55% in size
Target sequence (Q03431 whole entry, looked up): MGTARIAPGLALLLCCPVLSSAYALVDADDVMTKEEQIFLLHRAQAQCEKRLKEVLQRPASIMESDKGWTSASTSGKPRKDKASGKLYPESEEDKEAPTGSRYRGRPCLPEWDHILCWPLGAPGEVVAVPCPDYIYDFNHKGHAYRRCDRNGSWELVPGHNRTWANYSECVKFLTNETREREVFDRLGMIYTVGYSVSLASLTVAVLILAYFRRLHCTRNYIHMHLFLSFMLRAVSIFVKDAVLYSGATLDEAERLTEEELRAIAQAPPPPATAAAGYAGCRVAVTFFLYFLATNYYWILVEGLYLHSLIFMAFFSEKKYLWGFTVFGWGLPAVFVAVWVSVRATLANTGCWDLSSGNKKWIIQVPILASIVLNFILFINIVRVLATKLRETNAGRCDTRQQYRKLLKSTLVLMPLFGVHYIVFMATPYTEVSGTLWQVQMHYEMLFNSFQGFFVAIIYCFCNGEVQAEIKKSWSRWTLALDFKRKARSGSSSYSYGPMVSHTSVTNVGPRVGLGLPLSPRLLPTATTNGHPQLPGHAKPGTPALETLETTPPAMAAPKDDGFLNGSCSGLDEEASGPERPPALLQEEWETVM
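HEK-293-derived GP2 cells expressing PTHR1 and a GloSensor cAMP reporter, 3,000/well, plated overnight, given luciferin plus IBMX (each 0.5 mM as added) for 1 h at 37 °C, then compound for 1 h at 37 °C. Luminescence was read after 15 min at room temperature.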
The depositor's hits bear a star; i = inactive; ? = inconclusive; . = no result given; ! = a repeat was not active; [ ] = another dose, or the depositor's remark. Rows were chosen to be rich in hits. Some 1.9% of all compounds tested hit in one or more screens of this group. Unless noted, calls follow the shape of the dose curve; as a rule, active = well fitted curve in the direction sought with a large enough effect; inconclusive = small, poorly fitted or top-dose-only effect, or another doubt; inactive = no such curve, though single readings can be large; an effect the other way counts as inactive or inconclusive.

SMILES	LDHA block	Abeta rescue	aSyn rescue	TDP43 rescue	FUS yeast rescue	PTHR1 agonist
COc1ccc(C(=O)NCCSCc2cccc(Cl)c2)cc1OC	0	i	7%	20µM*	i	16%
Cc1ccc(NC(=O)CC(=O)Nc2ccc(C)cc2C)c(C)c1	-2	i	8%	5%	i	i
COc1ccc(-n2c(COc3cccc4ccccc34)nnc2SCC#N)cc1	-2	i	25%	-4%	i	i
C#CCOCCOCCOCCNc1nc(N2CCN(C(=O)CCCCCCCCCCNC(=O)[C@@H](CCSC)n3cc(CCO)nn3)CC2)nc(N2CCN(C(=O)CCCCCCCCCCNC(=O)[C@H](CCCN=C(N)N)n3cc(C[C@@H](C)CC)nn3)CC2)n1	1	i	-50%	-1%	10µM*	8%
COc1cc(C(=O)/C=C/c2ccccc2F)ccc1S(C)(=O)=O	11	.	.	.	.	.
CCN(CC)C(=O)C(Sc1nc2cc(S(=O)(=O)N3CCCCC3)ccc2o1)c1ccccc1 (stereo not given)	-5	.	.	.	.	.
CCOc1ccc(S(=O)(=O)NCC(c2cccs2)S(=O)(=O)c2ccc(C)cc2)cc1 (stereo not given)	4	i	.	2.8µM*	i	-2%
CCS(=O)(=O)c1ncc(Cl)c(C(=O)N2CCN(c3ccc(OC)cc3)CC2)n1	5	i	.	13µM*	i	-96%
CCOc1cccc(-c2cc(C(=O)N3N=C(C)CC3(O)C(F)F)c3ccccc3n2)c1 (stereo not given)	0	i	5%	18µM*	i	i
CCCCN(C)C(=O)c1sc(=O)n(Cc2ccc(Cl)c(Cl)c2)c1C	1	i	?	25µM*	i	-51%
COc1ccc(NC(C)=O)cc1NC(=O)CCc1ncc(-c2ccccc2F)o1	13	.	.	.	.	.
O=C(NC1=NCCS1)c1cc(-c2cccc(Br)c2)nc2ccccc12	4	i	-24%	22µM*	.	i
CCC(C)c1ccc(NC(=S)NCCn2cc(Br)cn2)cc1 (stereo not given)	2	10µM*	-1%	-3%[0.397 µM]	i	-11%
CCn1nc(C(=O)Nc2nc3ccccc3n2CC)c2ccccc2c1=O	0	.	.	.	.	.
COc1ccc(C(=O)N(C)Cc2cc(Br)ccc2OC)cc1F	-4	.	.	.	.	.
CCc1ccc(C(=O)c2cn(CC(=O)Nc3ccc(F)c(F)c3)c3cc(OC)c(OC)cc3c2=O)cc1	-4	i	.	-8%	?	-27%
COc1ccc2c(CNc3ccccc3C)cc(=O)oc2c1	-9	.	.	.	.	.
Cc1ccc(Cc2c(-c3ccc(Cl)cc3)nc3ccc(Cl)cn23)cc1	-5	i	6%	35µM*	i	-37%
CC(N)c1ccc(OC(F)F)cc1 (stereo not given)	5	.	.	.	.	.
Cc1c(C(=O)OCC(=O)Nc2ccc(N3CCOCC3)cc2)oc2ccccc12	-3	i	-6%	11%	i	-4%
O=[N+]([O-])c1nn(-c2ccc(Cl)cc2)n(O)c1=NCc1ccncc1	2	i	1%	11µM*	i	i
CCN(Cc1ccc(OC)c(F)c1)C(=O)c1n[nH]c(=O)c2ccccc12	9	.	.	.	.	.
O=C(NNc1nc2c(F)cccc2s1)c1ccc(F)cc1	2	i	0%	10µM*	i	-30%
COc1ccc(NC(C)=O)cc1NS(=O)(=O)c1ccc2c(c1)OCCO2	-2	i	1%	?	i	20%
Cc1ccc(N2CCN(C(=O)c3nn(C)c4c3CS(=O)(=O)c3ccccc3-4)CC2)c(C)c1	0	i	5%	?	22µM*!	-18%
SMILES	LDHA block	Abeta rescue	aSyn rescue	TDP43 rescue	FUS yeast rescue	PTHR1 agonist
Cc1ccc(CC(SCc2ccccc2)C(=O)O)cc1C (stereo not given)	-4	i	7%	11µM*	i	-22%
Cc1ccc(CSc2cn(CC(=O)N3CCCC3)c3ccccc23)cc1	7	i	.	22µM*	?	i
Cn1c(COc2ccc(Cl)cc2)nnc1SCc1ncc(-c2ccccc2)o1	3	i	?	22µM*	?	2%
CC(Oc1ccc(Cl)cc1Cl)C(=O)Nc1ccc(N2CCN(C)CC2)nc1 (stereo not given)	2	.	.	.	.	.
Clc1ccc(SCNc2ccccc2Cl)cc1	0	i	-17%	-8%	i	-6%
COc1ccc(/C(O)=C/C(=O)C(=O)Nc2c(C)n(C)n(-c3ccccc3)c2=O)cc1	19	i	0%	0%	28µM*	i
CCCCCCSc1cc(-c2nc3cc(C)ccn3c2NCCCC)ccc1OC	-1	i	-57%	-91%	28µM*!	-31%
CCOCCn1c(=O)c2c(nc(-n3nc(C)c(C)c3C)n2C(C)C)n(C)c1=O	9	.	.	.	.	.
O=C(NNC(=S)Nc1ccccc1)C(c1ccccc1)c1ccccc1	-2	.	.	.	.	.
COc1ccccc1N1CCN(C(=O)c2oc3cc(C)c(C)cc3c2C)CC1	2	i	-1%	-12%	i	i
CC1=CC2=NC(=O)/C(=C\c3cccn3CCOc3cccc(C)c3)C(=N)N2O1	-7	i	?	?	i	-21%
COc1ccc(Oc2c(C)oc3cc(OCC(=O)NC4CCS(=O)(=O)C4)ccc3c2=O)cc1 (stereo not given)	3	.	.	.	.	.
CCN(CC)CC(=O)NC(=O)Nc1ccccc1	-13	.	.	.	.	.
COC(=O)c1ccc(NC(=O)c2ccc3nc(-n4cccc4)sc3c2)cc1	-3	.	.	.	.	.
CCCCn1c(SCC(=O)c2ccc(O)c(O)c2)nc2ccsc2c1=O	12	i	6%	20µM*	.	-38%
Cc1ccc(-c2nc3ccc(Cl)cn3c2Cc2ccccc2C(F)(F)F)cc1	0	i	7%	22µM*	?	i
COc1ccc(CCC(=O)NCc2ccc3c(c2)CCN3C(=O)c2cccc(C)c2)cc1	2	i	.	25µM*	?	-3%
O=C(Nc1ccc(C2=NCCN2)cc1)c1ccc(C(=O)Nc2ccc(C3=NCCN3)cc2)c([N+](=O)[O-])c1	-36*	i	-9%	16%	i	-2%
C/C=C/C=C/C(=O)OC(C)C(=O)Nc1cc([N+](=O)[O-])ccc1OC (stereo not given)	-1	i	-1%	13µM*	i	-15%
Cc1ccc(CNC(=O)CCCn2ccc3cc(S(=O)(=O)N4CCCC4)ccc32)o1	3	.	.	.	.	.
CC1CCN(c2nc(-c3ccco3)c3c(c2C#N)CC(C)(C)OC3)CC1	5	i	4%	11µM*	i	i
Cc1ccc(C(=O)N/N=C/c2ccc([N+](=O)[O-])s2)cc1	-35*	i	0%	-7%	i	-4%[57.5 µM]
COc1ccc(Oc2c(OC)cc([N+](=O)[O-])c3ncccc23)cc1	2	i	3%	35µM*	i	i
O=c1c2c([nH]n1-c1nc3ccccc3[nH]1)CCCC2	18	.	.	.	.	.
CCCC(=O)Nc1ccc2oc(-c3cc(F)c(F)cc3Cl)nc2c1	6	.	.	.	.	.
